Assay outcomes deposited in PubChem BioAssay by several laboratories.
proKLK7 act – activators of human kallikrein-7 zymogen | P49862 | purified proKLK7, EDANS-DABCYL substrate fluorescence; 100% is mature enzyme control, 0% vehicle | activation, % at 7 µM | 0.9% of 370,000 active | AID 652039;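 active = activation above the mean of all tested compounds plus 3 SD, computed per campaign excluding outliers beyond control limits, cut at about 13% in these data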
Pemphigus Ab inh – inhibitors of pemphigus antibody binding to human desmoglein-3; binding (percent of control), % at 10 µM; P32926; DSG3-coupled beads, scFv-anti-DSG3-GFP binding, flow cytometry; hits give low values; AID 588358; 0.48% of 310,000 active;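 active = binding more than 3 SD below its plate's average and above zero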;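 also: hits lower antibody fragment binding to DSG3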
rCAG binder – r(CAG) repeat RNA binding | AID 651821 | inhibition, % at 3 µM | TO-PRO-1 dye displacement fluorescence | 1.3% of 370,000 active;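 active = inhibition above the plate cutoff, the mean of all test compounds on that plate plus 3 SD, cut at about 35% in these data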;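 also: 0% = DMSO alone and 100% = 100 µM mitoxantrone as full dye displacement; higher means more dye released from RNA so lower well fluorescence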
MPTP block – blocks calcium-induced mitochondrial swelling. 1.4% of 360,000 active. inhibition, % at 10 µM. isolated mouse mitochondria, Ca2+ swelling absorbance, 30 min;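 active = inhibition of 50% or more, scaled per plate between neutral and stimulator controls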;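 also: 0% = DMSO wells given calcium and 100% = 1 mM EGTA wells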
ADAM17 inh – ADAM17 inhibition, QFRET primary screen | P78536 | recombinant ADAM17, EDANS/DABCYL FRET peptide cleavage | inhibition, % at 6.95 µM | 0.83% of 370,000 active | AID 720648;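 active = inhibition above the mean of compounds lying between control limits plus 3 SD, set per campaign, cut at about 8.5% in these data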;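 also: 0% = DMSO-only wells as the low control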
ADAM10 inh – inhibitors of human ADAM10; inhibition, % at 7 µM; recombinant ADAM10, EDANS/DABCYL FRET peptide cleavage, 3 h; O14672; AID 720582; 0.62% of 370,000 active;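 active = inhibition above a per-campaign cutoff equal to the mean of compounds falling between control-based bounds plus 3 SD, cut at about 20% in these data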;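 also: 0% = DMSO wells while the 100% control is not disclosed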
Target sequence (O14672 214-748 limits assumed): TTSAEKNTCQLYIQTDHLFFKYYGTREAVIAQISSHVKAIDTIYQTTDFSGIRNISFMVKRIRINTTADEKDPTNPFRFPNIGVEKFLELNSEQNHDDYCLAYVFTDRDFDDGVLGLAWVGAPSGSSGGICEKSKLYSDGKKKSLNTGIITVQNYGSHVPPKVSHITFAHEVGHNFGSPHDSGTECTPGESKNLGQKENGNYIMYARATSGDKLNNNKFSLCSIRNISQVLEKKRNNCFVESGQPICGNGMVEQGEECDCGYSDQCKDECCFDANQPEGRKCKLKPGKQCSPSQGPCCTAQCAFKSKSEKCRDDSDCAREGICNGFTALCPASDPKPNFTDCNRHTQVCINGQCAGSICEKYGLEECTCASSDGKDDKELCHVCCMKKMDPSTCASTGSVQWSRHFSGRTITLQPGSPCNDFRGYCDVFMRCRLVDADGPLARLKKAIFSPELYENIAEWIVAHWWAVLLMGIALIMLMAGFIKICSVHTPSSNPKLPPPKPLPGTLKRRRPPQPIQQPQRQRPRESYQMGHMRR
Rh123 counter – mitochondrial membrane potential, counter-screen; shares compounds with MPTP block; isolated mitochondria, Rhodamine 123 fluorescence; inhibition, % at 10 µM; 78% of 5,000 active; in the data active = inhibition above about 22%;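 also: 0% = DMSO vehicle and 100% = positive control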
rCAG binder conf – r(CAG) RNA repeat binding, confirmation; shares compounds with rCAG binder; TO-PRO-1 dye displacement fluorescence; inhibition, % at 3 µM; 70% of 4,300 active; AID 652065;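 active = inhibition above a per-plate cutoff, the mean inhibition of sample wells plus 3 SD, cut at about 35% in these data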;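 also: loss of TO-PRO-1 fluorescence as compound displaces dye from 1x1 AA loop RNA; 0% = DMSO only wells and 100% = 100 µM mitoxantrone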
DNA CAG counter – disrupts DNA CAG TO-PRO-1 complex, flagging rCAG hits; d(CAG) DNA oligo TO-PRO-1 dye displacement, fluorescence; inhibition, % at 3 µM; shares compounds with rCAG binder; 94% of 4,300 active;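 active = inhibition above its plate's cutoff, the mean test-well inhibition plus 3 SD, cut at about 4.8% in these data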;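 also: 0% = DNA dye mix with DMSO and 100% = 100 µM mitoxantrone; hits displace the dye from DNA and so lower well fluorescence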
* hit, by the source's call. The list is not random: actives were taken first. Their share in the collection is about 4.7%.

For O=C(CSc1nc(-c2ccco2)cc(C(F)(F)F)n1)Nc1ccc2c(c1)OCO2 the results were proKLK7 act 1, Pemphigus Ab inh 92, rCAG binder 1, MPTP block 4, ADAM17 inh 0 and ADAM10 inh 3.
For COc1cccc(OCC(=O)NNC(=S)Nc2ccc(Cl)cc2Cl)c1 the results were proKLK7 act 0, Pemphigus Ab inh 96, rCAG binder 57*, MPTP block 68*, ADAM17 inh 1, ADAM10 inh -3, Rh123 counter 99*, rCAG binder conf 47* and DNA CAG counter 15*.
`COc1cc(NC(=O)COC(=O)CC2CC3CCC2C3)cc(OC)c1` (centres undefined) gave proKLK7 act -1, Pemphigus Ab inh 123, rCAG binder 2, MPTP block 0, ADAM17 inh -3 and ADAM10 inh -4.
O=C(Nc1ccccc1Cc1ccccc1)c1ccccc1NS(=O)(=O)c1ccc(Cl)s1 was read as proKLK7 act 0, Pemphigus Ab inh 113, rCAG binder 91*, MPTP block 64*, ADAM17 inh 3, ADAM10 inh 15, Rh123 counter 51*, rCAG binder conf 91* and DNA CAG counter 66*.
For COc1ccc(NC(=S)NNc2ccc([N+](=O)[O-])cc2S(=O)(=O)Nc2ccc(C)cc2C)cc1 the results were proKLK7 act -1, Pemphigus Ab inh 102, rCAG binder 39*, MPTP block 97*, ADAM17 inh 7, ADAM10 inh 4, Rh123 counter 56*, rCAG binder conf 81* and DNA CAG counter 45*.
Screening O=c1cc(CSc2nnnn2-c2ccccc2)nc(Nc2ccc(F)cc2)[nH]1 returned proKLK7 act 0, Pemphigus Ab inh 100, rCAG binder 43*, MPTP block 56*, ADAM17 inh 2, ADAM10 inh 5, Rh123 counter 84*, rCAG binder conf 43* and DNA CAG counter 15*.
For Cc1cc(/C=N/n2c(COc3ccccc3)nc3ccccc3c2=O)c(O)c([N+](=O)[O-])c1 the results were proKLK7 act 0, Pemphigus Ab inh 79, rCAG binder 66*, MPTP block 79*, ADAM17 inh 7, ADAM10 inh 18, Rh123 counter 33*, rCAG binder conf 63* and DNA CAG counter 27*.
`CCC(=O)N1CCC1(C)C(=O)Nc1ccc2c(c1)CCN2C(C)=O` (centres undefined) gave proKLK7 act 0, rCAG binder 1, MPTP block 0, ADAM17 inh -5 and ADAM10 inh -3.
`CCOC(=O)c1[nH]c2ccc(OC)cc2c1NC(=O)c1ccc2c(c1)OCO2` gave proKLK7 act 0, Pemphigus Ab inh 101, rCAG binder 3, MPTP block -2, ADAM17 inh -2 and ADAM10 inh 7.
`O=c1[nH]c(/C=C/c2ccccc2Cl)c([N+](=O)[O-])c(=O)[nH]1` gave proKLK7 act 1, Pemphigus Ab inh 117, rCAG binder 7, MPTP block -2, ADAM17 inh -2 and ADAM10 inh -2.
Screening O=C(O)c1ccc(Nc2nc3ccccc3nc2NS(=O)(=O)c2ccc(F)cc2)cc1 returned proKLK7 act 1, rCAG binder 41*, MPTP block 75*, ADAM17 inh -3, ADAM10 inh -9, Rh123 counter 70*, rCAG binder conf 53* and DNA CAG counter 21*.
CCOc1ccccc1NC(=O)CSc1nc2nc(-c3cccs3)cc(C(F)(F)F)c2c(=O)[nH]1 was read as proKLK7 act 7, Pemphigus Ab inh 100, rCAG binder 70*, MPTP block 69*, ADAM17 inh -190, ADAM10 inh -469, Rh123 counter 55*, rCAG binder conf 79* and DNA CAG counter 48*.
Screening O=C(NCC(c1cccs1)N1CCOCC1)c1ccccc1NS(=O)(=O)c1ccc(Cl)c([N+](=O)[O-])c1 (centres undefined) returned proKLK7 act 0, Pemphigus Ab inh 112, rCAG binder 78*, MPTP block 80*, ADAM17 inh 4, ADAM10 inh 7, Rh123 counter 77*, rCAG binder conf 78* and DNA CAG counter 36*.
`O=C(Cn1nnc(-c2cc(C(F)(F)F)cc(C(F)(F)F)c2)n1)NNC(=S)Nc1ccc(Cl)cc1` gave proKLK7 act 0, rCAG binder 66*, MPTP block 84*, ADAM17 inh 0, ADAM10 inh 5, Rh123 counter 61*, rCAG binder conf 53* and DNA CAG counter 21*.
O=C(O)COc1ccccc1/C=N/NC(=O)Cc1ccccc1 was read as proKLK7 act 0, Pemphigus Ab inh 106, rCAG binder -3, MPTP block -1, ADAM17 inh -6 and ADAM10 inh -10.
`O=C(Cc1ccc(F)cc1)Nc1ccccc1N1CCCC1` gave proKLK7 act 0, Pemphigus Ab inh 112, rCAG binder -4, MPTP block 0, ADAM17 inh -5 and ADAM10 inh 4.
Screening Cc1ccc(NC(=O)Cn2c(=O)oc3cc(S(=O)(=O)N4CCC(C)CC4)ccc32)cc1C returned proKLK7 act 1, Pemphigus Ab inh 103, rCAG binder 46*, MPTP block 70*, ADAM17 inh 2, ADAM10 inh 1, Rh123 counter 90*, rCAG binder conf 36* and DNA CAG counter 15*.
Screening Cc1noc(C)c1-c1csc(N2CCC(C(N)=O)CC2)n1 returned proKLK7 act 0, Pemphigus Ab inh 103, rCAG binder 1, MPTP block 0, ADAM17 inh 2 and ADAM10 inh 14.
Screening O=C(Nc1cccc([N+](=O)[O-])c1)c1cc2ccccc2cc1O returned proKLK7 act 0, Pemphigus Ab inh 83, rCAG binder 39*, MPTP block 96*, ADAM17 inh 5, ADAM10 inh 13, Rh123 counter 60*, rCAG binder conf 37* and DNA CAG counter 16*.
For CC1(C(=O)NCc2ccccc2)CN(S(C)(=O)=O)CC(=O)N1CCCN1CCOCC1 (centres undefined) the results were proKLK7 act 0, rCAG binder 1, MPTP block 1, ADAM17 inh -4 and ADAM10 inh -12.
Screening CCOC(=O)c1sc(NC(=O)Nc2ccc(Cl)cc2)nc1C returned proKLK7 act 0, rCAG binder 36*, MPTP block 97*, ADAM17 inh 5, ADAM10 inh -13, Rh123 counter 67*, rCAG binder conf 36* and DNA CAG counter 25*.
